Assay [1] can be described thus: rapamycin-like changes in RPL19A-GFP expression – cell-based, S. cerevisiae, multiplex flow cytometry, primary screen (AID 1862; in the data active = percent of DMSO control GFP below about 86%;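 also: lower values mimic rapamycin by blocking the RPL19A rise seen in DMSO cells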). The note with it: S. cerevisiae RPL19A-GFP strain, flow cytometry fluorescence, 3 h; at 10 µM; stronger effect = lower value. In general terms: Flow cytometry measures light scatter and fluorescence of single cells or particles in a stream.
A short description of assay [2]: TOR pathway GLN3 branch reporter MEP2-GFP changes – S. cerevisiae, multiplex flow cytometry, primary screen (AID 1867;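 active = GFP response, as percent of the DMSO control, above the screen-wide mean plus 3 SD, about 139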;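 also: median GFP channel fluorescence of barcode-gated MEP2-GFP cells measured by flow cytometry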). The note with it: S. cerevisiae MEP2-GFP strain, 3 h, at 10 µM, stronger effect = higher value.
A short description of assay [3]: TOR pathway RTG branch CIT2 reporter changes – S. cerevisiae, GFP fusion, multiplex flow cytometry, primary screen (AID 1870;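 active = percent response above a set limit, the screen-wide mean plus 3 SD, cut at about 130% in these data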;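 also: barcoded CIT2-GFP strain pooled with four other GFP strains with rapamycin as positive control; median GFP fluorescence per well over plate mean of DMSO wells so 100% = DMSO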). The note with it: S. cerevisiae CIT2-GFP expression, 3 h, at 10 µM, stronger effect = higher value.
Assay [4] in a line: TOR pathway LAP4-GFP level changes – S. cerevisiae, multiplex flow cytometry, primary screen (AID 1873;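 active = GFP signal, as percent of the solvent control, above the screen mean plus 3 SD, about 149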). The note with it: S. cerevisiae LAP4-GFP expression, 3 h, at 10 µM, stronger effect = higher value.
Assay [5] is described as follows: yeast AGP1-GFP level changes, GLN3 branch – cell-based, multiplex flow cytometry, S. cerevisiae, primary screen (AID 1887;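 active = GFP signal above the screen-wide mean plus 3 SD, that is over about 124.5% of the solvent control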;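 also: AGP1-GFP fusion strain of S. cerevisiae within a five-strain barcoded multiplex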). The settings on record: 3 h, at 10 µM, stronger effect = higher value.
Assay [6] in a line: reduced mouse 2C T cell binding to pMHC/ICAM-1 vesicles – MLPCN validation set, flow cytometry, LFA-1/ICAM-1 modulator project, pilot screen (AID 2523;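 active = response below a set limit, under 55% cells CD8-positive and vesicle-bound, and CD8 cells' 90th-percentile brightness under 279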;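 as to vesicle binding response: mean PE anti-B7-1 fluorescence of CD8+ cells relative to row control; 100% = QL9-loaded vesicles with DMSO vehicle in the same plate row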). The note with it: 2C mouse CD8+ T cells, at 7 µM, stronger effect = lower value; double positive events: measured here: CD8+/vesicle+ event percentage.
Assay [7] has as its target Integrin beta-1 (Homo sapiens) + Integrin alpha-4 (Homo sapiens) (UniProt P13612+P05556). In words: alpha4beta1 integrin LIBS antibody binding reduction – U937 cells, HUTS-21 mAb, flow cytometry, validation set, VLA-4 allosteric modulator project, pilot screen (AID 2674;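 active = inhibition above 50%, about 3 SD of the validation set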;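 also: antibody binding induced by the VLA-4 ligand LDV present at three times its Kd; 0% = LDV ligand with antibody and no compound and 100% = antibody without LDV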). The note with it: HUTS-21 LIBS mAb binding, at 6.7 µM, stronger effect = higher value.
A short description of assay [8]: calorie-restriction mimetic ROS inhibitors, yeast – validation compound set, pilot screen (AID 2706;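 active = superoxide response below 65% of plate, a cut near 3 SD across the whole screen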;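 also: yeast exposed to compound for one week at 30 degrees C before staining; 100% = mean of all compound wells on the same plate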). The settings on record: S. cerevisiae aging, superoxide DHE fluorescence; at 10 µM; stronger effect = lower value.
The target of assay [9] is Beta-adrenergic receptor kinase 1 (Homo sapiens) (UniProt P25098). In words: GRK2 binders displacing RNA aptamer, biochemical, validation, human GRK2, bead flow cytometry (AID 488806;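 active = aptamer binding inhibition above 30%, about 3 SD of noise from non-fluorescent compounds; inactive = inhibition at or below 30%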). The settings on record: bead-bound GRK2, FAM-aptamer displacement, at 10 µM, stronger effect = higher value.
Chain of Beta-adrenergic receptor kinase 1 (Homo sapiens) (P25098 whole entry, looked up): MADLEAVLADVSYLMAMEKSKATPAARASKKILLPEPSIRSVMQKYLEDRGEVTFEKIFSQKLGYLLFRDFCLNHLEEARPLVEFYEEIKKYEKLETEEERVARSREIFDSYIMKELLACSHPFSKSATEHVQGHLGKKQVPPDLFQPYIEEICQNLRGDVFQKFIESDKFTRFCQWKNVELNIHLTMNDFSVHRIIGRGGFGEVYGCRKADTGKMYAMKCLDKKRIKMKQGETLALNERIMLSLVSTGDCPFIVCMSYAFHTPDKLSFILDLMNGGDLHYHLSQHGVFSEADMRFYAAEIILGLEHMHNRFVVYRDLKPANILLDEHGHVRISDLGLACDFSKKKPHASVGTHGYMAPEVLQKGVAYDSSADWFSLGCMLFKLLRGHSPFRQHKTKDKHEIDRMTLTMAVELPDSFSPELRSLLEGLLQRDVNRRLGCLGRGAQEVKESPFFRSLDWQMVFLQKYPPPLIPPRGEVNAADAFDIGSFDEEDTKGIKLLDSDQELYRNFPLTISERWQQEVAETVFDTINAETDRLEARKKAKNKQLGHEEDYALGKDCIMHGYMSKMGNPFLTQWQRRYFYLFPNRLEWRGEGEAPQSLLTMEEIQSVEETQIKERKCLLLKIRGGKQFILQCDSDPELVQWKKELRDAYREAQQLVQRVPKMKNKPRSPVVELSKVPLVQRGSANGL
Assay [10] concerns the target Beta-2 adrenergic receptor (Homo sapiens) (UniProt P07550). In words: agonist-induced loss of surface beta2AR – cell-based, FAP fluorogen, flow cytometry, validation set, pilot screen (AID 504459;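 active = percent response above 42, roughly 3 SD of non-fluorescent test compounds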;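 also: agonist-driven loss of surface beta2AR via internalization measured by FAP dye flow cytometry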). The note with it: Am2.2-beta2AR cells, at 10 µM, stronger effect = higher value.
Assay [11] deals with AP-2 complex subunit beta (Homo sapiens) (UniProt P63010). In words: beta-arrestin/AP2 interaction blockers – biochemical, validation set, GST-AP2 beads, flow cytometry, pilot screen (AID 504541;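 active = inhibition above 54%, about 3 SD of non-fluorescent compounds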;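 also: AP2 carries R879A mutation and is captured from E. coli lysate; bead-bound FITC arrestin peptide fluorescence measuring arrestin peptide binding to AP2; 0% = DMSO wells and 100% = excess unlabeled arrestin peptide control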). The note with it: FITC arrestin peptide, at 10 µM, stronger effect = higher value.
Chain of AP-2 complex subunit beta (Homo sapiens) (P63010 whole entry, looked up, one chain of several): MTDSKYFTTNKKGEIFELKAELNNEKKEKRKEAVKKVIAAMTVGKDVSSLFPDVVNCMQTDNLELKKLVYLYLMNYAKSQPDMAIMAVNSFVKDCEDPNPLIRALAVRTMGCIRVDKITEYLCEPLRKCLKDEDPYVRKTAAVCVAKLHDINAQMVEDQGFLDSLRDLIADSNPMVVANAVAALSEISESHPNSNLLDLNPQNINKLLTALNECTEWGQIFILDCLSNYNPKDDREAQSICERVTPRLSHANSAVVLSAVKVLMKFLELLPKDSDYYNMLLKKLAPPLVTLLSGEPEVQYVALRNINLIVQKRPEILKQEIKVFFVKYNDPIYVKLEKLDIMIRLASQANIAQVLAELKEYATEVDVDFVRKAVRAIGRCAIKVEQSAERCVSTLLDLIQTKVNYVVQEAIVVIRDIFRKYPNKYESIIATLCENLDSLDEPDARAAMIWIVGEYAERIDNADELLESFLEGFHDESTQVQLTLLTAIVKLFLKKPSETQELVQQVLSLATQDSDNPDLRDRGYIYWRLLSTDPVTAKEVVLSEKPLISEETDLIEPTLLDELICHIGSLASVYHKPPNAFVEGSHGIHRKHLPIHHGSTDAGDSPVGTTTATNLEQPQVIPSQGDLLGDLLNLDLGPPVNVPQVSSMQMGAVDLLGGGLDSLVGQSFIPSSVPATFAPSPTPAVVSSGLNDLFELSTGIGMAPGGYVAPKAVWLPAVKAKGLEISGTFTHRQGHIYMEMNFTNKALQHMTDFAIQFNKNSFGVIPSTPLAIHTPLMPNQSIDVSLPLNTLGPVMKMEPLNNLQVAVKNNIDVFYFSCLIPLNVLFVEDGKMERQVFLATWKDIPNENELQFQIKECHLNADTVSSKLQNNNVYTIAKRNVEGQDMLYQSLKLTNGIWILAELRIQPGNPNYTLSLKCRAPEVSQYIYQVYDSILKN
The nature of assay [12]: cytosolic pH regulators acting via V-ATPase – S. cerevisiae, pHLuorin, HTS validation (AID 504600; in the data active = response above about 15%;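 also: plate controls were DMSO for no effect and reference compound for full effect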). The note with it: V-ATPase proton transport, at 10 µM, stronger effect = higher value.
The subject of assay [13] is anti-desmoglein-3 scFv antibody binding to human DSG3. Description: blockers of pathogenic pemphigus antibody–desmoglein-3 binding – biochemical, validation compound set, bead-based, flow cytometry, pilot screen (AID 588368;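 active = binding below the plate cutoff, the plate median minus 3 SD, with a reading above zero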;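 also: signal is the median channel fluorescence of bead-bound GFP antibody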). The note with it: Protein G beads, DSG3-Fc, scFv-GFP binding, at 10 µM, stronger effect = lower value.
For assay [14], the system named is Botulinum neurotoxin type F light chain protease (Clostridium botulinum). Description: Clostridium botulinum type F light chain protease inhibitors, microsphere substrate cleavage, validation (AID 588459). The settings on record: multiplex microsphere protease substrate cleavage assay, flow cytometry; at 10 µM; stronger effect = higher value.
Assay [15] concerns the target Botulinum neurotoxin type A (Clostridium botulinum) (UniProt P0DPI0). In words: BoNT/A light chain protease inhibitors, biochemical, multiplex microsphere flow cytometry, validation set (AID 588460). The settings on record: at 10 µM, stronger effect = higher value.
In assay [16] the target is Lethal factor (Bacillus anthracis) (UniProt P15917). Description: Bacillus anthracis lethal factor inhibition, microsphere flow cytometry protease assay, validation at 10 µM (AID 588461). The note with it: multiplex microsphere protease cleavage assay, stronger effect = higher value.
Chain of Lethal factor (Bacillus anthracis) (P15917 whole entry, looked up): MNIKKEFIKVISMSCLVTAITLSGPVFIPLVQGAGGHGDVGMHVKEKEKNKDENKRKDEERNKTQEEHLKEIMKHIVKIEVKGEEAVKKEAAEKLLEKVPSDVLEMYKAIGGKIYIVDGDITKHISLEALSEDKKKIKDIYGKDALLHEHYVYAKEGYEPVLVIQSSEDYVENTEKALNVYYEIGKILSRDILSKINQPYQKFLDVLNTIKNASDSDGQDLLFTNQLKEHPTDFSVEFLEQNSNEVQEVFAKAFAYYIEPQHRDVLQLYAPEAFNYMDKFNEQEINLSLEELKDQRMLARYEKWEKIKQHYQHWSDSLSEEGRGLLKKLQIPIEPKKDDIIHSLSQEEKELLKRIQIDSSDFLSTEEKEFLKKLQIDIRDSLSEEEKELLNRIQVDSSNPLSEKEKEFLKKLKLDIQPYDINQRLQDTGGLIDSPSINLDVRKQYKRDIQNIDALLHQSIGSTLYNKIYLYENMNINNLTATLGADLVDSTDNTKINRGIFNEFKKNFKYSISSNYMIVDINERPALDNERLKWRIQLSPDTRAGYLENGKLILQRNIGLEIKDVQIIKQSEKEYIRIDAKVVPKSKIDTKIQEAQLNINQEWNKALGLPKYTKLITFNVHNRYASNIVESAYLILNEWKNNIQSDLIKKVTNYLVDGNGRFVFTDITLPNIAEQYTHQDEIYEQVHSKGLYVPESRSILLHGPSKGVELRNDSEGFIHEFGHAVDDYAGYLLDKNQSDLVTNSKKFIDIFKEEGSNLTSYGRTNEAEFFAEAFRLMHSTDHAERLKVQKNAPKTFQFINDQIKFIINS
Assay [17] can be described thus: Nile Red efflux blockade in pump-expressing yeast – validation compound set, multiplex, phenotypic, pilot screen (AID 588506;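 active = efflux inhibition above 0.42, the validation set average plus 4 SD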;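 also: Nile Red retained in cells so higher fluorescence means more efflux inhibition; 0 = negative control wells and 1 = enniatin B 25 µM full block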). The note with it: S. cerevisiae pump-expressing triplex, Nile Red efflux flow cytometry; at 10 µM; stronger effect = higher value.
The target of assay [18] is ATP-binding cassette sub-family B member 6 (Homo sapiens) (UniProt Q9NP58). In words: blockers of ABCB6-driven porphyrin uptake – K562-ABCB6 cells, flow cytometry, validation set, pilot screen (AID 588550;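 active = inhibition above the screen-wide mean plus 3 SD, about 51%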;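 also: 0% = DMSO wells and 100% = benzethonium chloride 70 µM positive control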). The settings on record: K562-ABCB6 porphyrin accumulation, 1 h, at 10 µM, stronger effect = higher value.
Chain of ATP-binding cassette sub-family B member 6 (Homo sapiens) (Q9NP58 whole entry, looked up): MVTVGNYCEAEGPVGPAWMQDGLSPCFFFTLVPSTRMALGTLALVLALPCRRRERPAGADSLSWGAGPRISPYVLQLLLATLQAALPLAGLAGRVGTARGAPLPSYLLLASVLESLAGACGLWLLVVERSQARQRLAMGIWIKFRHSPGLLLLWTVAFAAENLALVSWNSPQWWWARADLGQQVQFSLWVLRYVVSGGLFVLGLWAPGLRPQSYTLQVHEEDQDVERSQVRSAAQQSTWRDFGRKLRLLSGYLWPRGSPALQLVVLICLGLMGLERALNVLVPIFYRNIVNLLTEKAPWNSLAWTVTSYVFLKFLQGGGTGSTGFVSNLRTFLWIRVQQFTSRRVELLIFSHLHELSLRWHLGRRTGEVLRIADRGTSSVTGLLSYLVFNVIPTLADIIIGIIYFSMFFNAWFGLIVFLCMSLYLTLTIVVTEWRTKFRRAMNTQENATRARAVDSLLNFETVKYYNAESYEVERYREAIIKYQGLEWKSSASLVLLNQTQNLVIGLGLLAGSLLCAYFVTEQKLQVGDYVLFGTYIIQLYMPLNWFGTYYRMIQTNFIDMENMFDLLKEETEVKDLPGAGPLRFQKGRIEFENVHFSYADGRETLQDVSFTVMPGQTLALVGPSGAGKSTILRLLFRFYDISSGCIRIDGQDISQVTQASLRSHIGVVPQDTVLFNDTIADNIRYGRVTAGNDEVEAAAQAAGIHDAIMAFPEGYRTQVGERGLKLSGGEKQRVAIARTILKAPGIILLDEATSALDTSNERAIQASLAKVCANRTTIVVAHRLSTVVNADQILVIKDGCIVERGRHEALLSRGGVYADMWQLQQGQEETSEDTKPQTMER
The nature of assay [19]: AML differentiation inducers, ER-HoxA9 marrow cells – cell-based, GFP/MAC1 double positive, flow cytometry, validation set, primary screen (AID 588685;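 active = differentiation response of at least 50%, scaled between solvent and reference control, from cells with both markers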;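 also: compound exposure lasts four days before antibody staining and flow analysis; 0% = DMSO wells and 100% = 5 µM fulvestrant positive control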). The settings on record: stronger effect = higher value.

Each structure is given as a SMILES string. Records with an inconclusive call do not appear. Activity calls are given as the source filed them. Unless noted, no rule for the calls is given here.

The inhibition is the change of the read-out against control, counted positive when it falls.

Chain of Beta-2 adrenergic receptor (Homo sapiens) (P07550 whole entry, looked up): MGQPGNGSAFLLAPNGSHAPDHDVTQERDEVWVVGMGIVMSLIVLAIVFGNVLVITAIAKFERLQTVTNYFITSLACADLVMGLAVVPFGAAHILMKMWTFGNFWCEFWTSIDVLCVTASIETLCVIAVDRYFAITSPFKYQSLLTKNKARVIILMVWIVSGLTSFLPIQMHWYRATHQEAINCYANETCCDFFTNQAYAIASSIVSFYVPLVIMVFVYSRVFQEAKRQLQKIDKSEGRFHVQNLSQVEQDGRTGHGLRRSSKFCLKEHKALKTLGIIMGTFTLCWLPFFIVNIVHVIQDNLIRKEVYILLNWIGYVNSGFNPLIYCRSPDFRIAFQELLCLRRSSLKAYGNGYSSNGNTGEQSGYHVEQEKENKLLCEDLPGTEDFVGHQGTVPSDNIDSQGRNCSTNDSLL
Chain of Botulinum neurotoxin type A (Clostridium botulinum) (P0DPI0 whole entry, looked up): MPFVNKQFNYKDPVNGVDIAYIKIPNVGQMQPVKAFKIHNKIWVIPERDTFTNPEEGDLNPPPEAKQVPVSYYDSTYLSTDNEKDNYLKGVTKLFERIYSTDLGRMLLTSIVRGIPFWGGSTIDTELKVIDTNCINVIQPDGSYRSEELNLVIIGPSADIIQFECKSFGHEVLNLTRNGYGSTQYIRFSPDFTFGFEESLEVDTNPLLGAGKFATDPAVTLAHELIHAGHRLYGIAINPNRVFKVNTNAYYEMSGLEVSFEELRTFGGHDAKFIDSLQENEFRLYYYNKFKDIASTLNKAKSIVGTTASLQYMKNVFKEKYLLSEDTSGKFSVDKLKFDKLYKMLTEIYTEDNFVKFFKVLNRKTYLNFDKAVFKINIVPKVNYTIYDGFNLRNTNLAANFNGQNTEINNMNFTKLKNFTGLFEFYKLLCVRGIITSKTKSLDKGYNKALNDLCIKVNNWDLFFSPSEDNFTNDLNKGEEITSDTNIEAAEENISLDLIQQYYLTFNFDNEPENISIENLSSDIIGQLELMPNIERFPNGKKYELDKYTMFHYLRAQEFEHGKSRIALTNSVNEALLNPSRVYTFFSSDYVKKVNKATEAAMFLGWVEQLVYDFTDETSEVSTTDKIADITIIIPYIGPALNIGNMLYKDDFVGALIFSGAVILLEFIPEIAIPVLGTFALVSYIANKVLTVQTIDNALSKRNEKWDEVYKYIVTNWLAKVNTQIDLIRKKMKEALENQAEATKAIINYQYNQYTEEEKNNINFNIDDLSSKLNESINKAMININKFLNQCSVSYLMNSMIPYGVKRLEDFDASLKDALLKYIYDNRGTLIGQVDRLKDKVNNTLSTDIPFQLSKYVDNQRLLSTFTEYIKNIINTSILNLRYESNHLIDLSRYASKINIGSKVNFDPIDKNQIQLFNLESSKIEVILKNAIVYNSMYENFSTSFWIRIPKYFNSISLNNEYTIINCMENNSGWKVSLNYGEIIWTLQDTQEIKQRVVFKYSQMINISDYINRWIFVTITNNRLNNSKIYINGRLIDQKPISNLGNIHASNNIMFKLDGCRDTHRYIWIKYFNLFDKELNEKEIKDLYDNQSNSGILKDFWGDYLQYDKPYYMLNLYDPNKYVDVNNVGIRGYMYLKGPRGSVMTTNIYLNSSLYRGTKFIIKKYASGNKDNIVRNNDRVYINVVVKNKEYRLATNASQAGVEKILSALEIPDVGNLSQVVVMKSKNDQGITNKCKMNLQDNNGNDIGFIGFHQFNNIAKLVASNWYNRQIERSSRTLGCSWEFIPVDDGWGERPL

Take `C=C1[C@@H](C)[C@H]2[C@H](Cc3ccccc3)NC(=O)[C@]23OC(=O)/C=C/[C@H](O)CCC[C@@H](C)C/C=C/[C@H]3[C@@H]1O`: the percent of DMSO control GFP in assay [1] is 106% (inactive). Moreover, the values for the GFP response vs DMSO in [2] and in assay [4] were 102% (inactive) and 114% (inactive), respectively. In [3], the percent response of DMSO control was 106% (inactive). The GFP response, % of DMSO in [5] was 119% (inactive). The molecule also registered a double positive events in assay [6] of 62.1%. For the same molecule, the vesicle binding response in assay [6] was 205% (inactive). Besides, the inhibition is -2.82% (inactive) in [7]; -4.43% (inactive) in [11]; 2% (inactive) in assay [14]; 0.4% (inactive) in [15]; -2.5% (inactive) in assay [16]; 7% (inactive) in [18]. Moreover, the superoxide response (% of plate) in assay [8] was 102% (inactive). The aptamer binding inhibition in assay [9] was 4% (inactive). For the same molecule, the response in [10] is 36.2% (inactive); in assay [12] it was 0.39% (inactive). The binding (% of control) in assay [13] was 102% (inactive). Moreover, the efflux inhibition (fraction of control) in assay [17] was -0.21 (inactive). In addition, the differentiation response in [19] is -4% (inactive).

As for `O=C1NC(=O)C2(Cc3ccccc3N3CCCC32)C(=O)N1c1ccc(Cl)cc1` (stereo not given), the percent of DMSO control GFP in assay [1] is 106% (inactive). Further, the GFP response vs DMSO is 88.8% (inactive) in assay [2] and 93.3% (inactive) in [4]. Moreover, the percent response of DMSO control in assay [3] was 101% (inactive). Besides, the GFP response, % of DMSO in assay [5] was 97.5% (inactive). The same molecule yielded a double positive events in [6] of 64.8%. The vesicle binding response in assay [6] is 186% (inactive). Further, the inhibition in [7] is 14.1% (inactive); in assay [11], -2.86% (inactive); in [14], -0.7% (inactive); in [15], 0.8% (inactive); in assay [16] it was 0.9% (inactive); in assay [18], 12% (inactive). Also, in assay [8], the superoxide response (% of plate) is 104% (inactive). The aptamer binding inhibition in [9] is 6% (inactive). Moreover, the response in [10] is -5.5% (inactive); in assay [12], 0.31% (inactive). For the same molecule, in assay [13], the binding (% of control) was 100% (inactive). Also, the efflux inhibition (fraction of control) in assay [17] was 0.24 (inactive). For the same molecule, the differentiation response in [19] was 1.22% (inactive).

As to `CC(C)C[C@H]1C(=O)N2CCCC2[C@]2(O)O[C@](NC(=O)[C@@H]3C=C4c5cccc6[nH]cc(c56)CC4N(C)C3)(C(C)C)C(=O)N12` (stereo not given in full), the percent of DMSO control GFP in assay [1] is 93.5% (inactive). For the same molecule, the GFP response vs DMSO in [2] is 116% (inactive); in assay [4], 79.2% (inactive). The percent response of DMSO control in assay [3] is 96.6% (inactive). For the same molecule, the GFP response, % of DMSO in [5] was 96.6% (inactive). The same molecule returned a double positive events in assay [6] of 61.2%. For the same molecule, the vesicle binding response in assay [6] was 108% (inactive). For the same molecule, the inhibition in assay [7] is -162% (inactive); in assay [11], 4.91% (inactive); in assay [14], -7% (inactive); in assay [15], -1.6% (inactive); in assay [16], -34.6% (inactive); in assay [18], 10% (inactive). Also, the superoxide response (% of plate) in [8] was 94.2% (inactive). Also, the aptamer binding inhibition in [9] is 5% (inactive). In addition, the response in assay [10] was -35.9% (inactive); in assay [12] it was 3.06% (inactive). The binding (% of control) in assay [13] was 109% (inactive). Further, the efflux inhibition (fraction of control) in assay [17] was 0.41 (inactive). The differentiation response in assay [19] is -6.55% (inactive).

For `CCN(CC)CCOC(=O)C(O)(c1ccccc1)c1ccccc1`, the percent of DMSO control GFP in assay [1] was 102% (inactive). Further, the GFP response vs DMSO in assay [2] was 108% (inactive); in [4], 92.6% (inactive). The percent response of DMSO control in [3] was 96.5% (inactive). Also, the GFP response, % of DMSO in assay [5] was 94.5% (inactive). Also, the double positive events in [6] turned out to be 62%. The vesicle binding response in assay [6] is 152% (inactive). Further, the inhibition was 2.93% (inactive) in assay [7]; 0.48% (inactive) in assay [11]; -2% (inactive) in assay [14]; -0.9% (inactive) in [15]; -5.6% (inactive) in assay [16]; -101% (inactive) in assay [18]. In addition, the superoxide response (% of plate) in [8] is 90.4% (inactive). The aptamer binding inhibition in [9] was 2% (inactive). Also, the response is 10.4% (inactive) in assay [10] and -1.11% (inactive) in [12]. Further, the binding (% of control) in [13] is 108% (inactive). Moreover, the efflux inhibition (fraction of control) in assay [17] is -0.095 (inactive). The differentiation response in [19] was 7.13% (inactive).

Source of the values: PubChem BioAssay.
